The record followed here is PubChem BioAssay (Tox21).

A short description of experiment [1]: cAMP Responsive Elements (CRE) small molecule antagonists, cell-based qHTS assay: qHTS cell viability counter screen (AID 2060913). Note: nearly all actives have a fitted effect of over 40% in size. Summed up: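 Cytotoxicity read in the same wells as the CRE-bla HEK293T antagonist assay: after 3 h compound with 0.25 uM NKH477 final and 2 h beta-lactamase substrate, CellTiter-Glo luminescence measured.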
In general terms: qHTS replaces the single test concentration by a dilution series.

A short description of experiment [2]: cAMP Responsive Elements (CRE) small molecule agonists, cell-based qHTS assay: qHTS cell viability counter screen (AID 2060914). Note: nearly all actives have a fitted effect of over 50% in size. The method in brief:
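Luminescence read-out (CellTiter-Glo, 30 min RT) of ATP-based viability in CRE-bla HEK 293T cells, run in the same wells as the β-lactamase reporter assay after 3 h compound treatment at 37 °C.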

Records with an inconclusive call do not appear. Values without a mark were called inactive. Activity calls are given as the source filed them. Calls come from the whole dose curve; as a rule, active = well fitted cell-killing curve with a large enough effect in the repeat runs; inconclusive = weak or mixed curves, or effect the other way; inactive = flat fitted curve, though single readings scatter.
% is set by controls: 0 for no effect and ±100 for the full control effect.

Regarding `C[C@]12Cc3cn[nH]c3C[C@@H]1CC[C@@H]1[C@@H]2CC[C@@]2(C)[C@H]1CC[C@]2(C)O`, the Potency entry in experiment [1] and in experiment [2] was “inactive” each time.
Consider `CCCCCCCCCc1ccc(O)cc1`, for which the Potency entry in experiment [1] and in experiment [2] was “inactive” in each case.
Regarding `O=C(O)c1nn(Cc2ccc(Cl)cc2Cl)c2ccccc12`, the Potency entry in experiment [1] and in experiment [2] was “inactive” in each case.
Take `Cc1nc(N)nc(N)n1`: the Potency result in experiment [1] and in experiment [2] was “inactive” throughout.
With `CCC(C)C(C)(COC(N)=O)COC(N)=O` (stereo not given), the Potency entry in experiment [1] and in experiment [2] was “inactive” in each case.
Turning to `Clc1ccc(Oc2ccccc2)cc1`, the Potency result in experiment [1] and in experiment [2] was “inactive” in each case.
In the case of `CCN(CC)C(=S)S`, the Potency result in experiment [1] and in experiment [2] was “inactive” in each case.
As to `CCOP(=O)(CN(CCO)CCO)OCC`, the Potency result in experiment [1] and in experiment [2] was “inactive” each time.
`CCCN(CCC)N=O`: the Potency result in experiment [1] and in experiment [2] was “inactive” in each case.
`CN(C)CCC#N`: the Potency result in experiment [1] and in experiment [2] was “inactive” throughout.
Take `C=CCc1ccccc1O`: the Potency entry in experiment [1] and in experiment [2] was “inactive” each time.
Turning to `CC(=O)C(C)(C)C`, the Potency result in experiment [1] and in experiment [2] was “inactive” throughout.
Turning to `FC(F)(F)c1cccc(C2=CCN(CCc3ccc4ccccc4c3)CC2)c1`, the Potency result in experiment [1] and in experiment [2] was “inactive” each time.
On to `Cc1cnc(C2=NC(C)(C(C)C)C(=O)N2)c(C(=O)O)c1` (stereo not given), for which the Potency entry in experiment [1] and in experiment [2] was “inactive” throughout.
On to `CC(=O)OCC1=C(C(=O)O)N2C(=O)[C@@H](N)[C@H]2SC1`, for which the viability change, negative = cytotoxic in experiment [1] is -1.82% [at 18.9 µM]. Moreover, the activity change, negative = cytotoxicity in experiment [2] was 1.16% [at 18.9 µM].
Turning to `CC(C)(O)C(Cl)(Cl)Cl`, the Potency result in experiment [1] and in experiment [2] was “inactive” in each case.
As to `C[C@]12CC[C@H]3[C@@H](CCC4=CC(=O)CC[C@@H]43)[C@@H]1CC[C@@H]2OC(=O)CCc1ccccc1`, the Potency result in experiment [1] and in experiment [2] was “inactive” throughout.
As to `C[C@@H](Oc1ccc(Cl)cc1Cl)C(=O)O`, the Potency entry in experiment [1] and in experiment [2] was “inactive” throughout.
Consider `CC1CN1` (stereo not given), for which the Potency result in experiment [1] and in experiment [2] was “inactive” in each case.
Turning to `Cc1cccc(OP(=O)(Oc2cccc(C)c2)Oc2cccc(C)c2)c1`, the Potency entry in experiment [1] and in experiment [2] was “inactive” throughout.
Consider `O=CNC(N1CCN(C(NC=O)C(Cl)(Cl)Cl)CC1)C(Cl)(Cl)Cl` (stereo not given), for which the Potency result in experiment [1] and in experiment [2] was “inactive” in each case.
As for `Cc1cccc(N)c1N`, the Potency result in experiment [1] and in experiment [2] was “inactive” in each case.
On to `Cc1ccc(Cl)c(O)c1`, for which the Potency entry in experiment [1] and in experiment [2] was “inactive” throughout.
Regarding `CNC(=O)CSP(=S)(OC)OC`, the Potency entry in experiment [1] and in experiment [2] was “inactive” throughout.
Consider `CC(=O)CCC(C)=O`, for which the Potency result in experiment [1] and in experiment [2] was “inactive” throughout.
For `C#CCOC(C(=O)OCCN(C)C)(c1ccccc1)c1ccccc1`, the Potency result in experiment [1] and in experiment [2] was “inactive” throughout.
As to `NNCc1ccccc1`, the Potency entry in experiment [1] and in experiment [2] was “inactive” throughout.
Regarding `CCCCOC(=O)c1ccccc1C(=O)O`, the Potency entry in experiment [1] and in experiment [2] was “inactive” throughout.
Regarding `Oc1ccc(Cl)cc1Cl`, the Potency entry in experiment [1] and in experiment [2] was “inactive” in each case.
For the compound `C[C@]12CC[C@H]3[C@@H](CCC4=CC(=O)CC[C@@]43C)[C@@H]1CC[C@@H]2C(=O)O`, the Potency result in experiment [1] and in experiment [2] was “inactive” each time.
With `O=C(O)C(F)(F)C(F)(F)C(F)(F)C(F)(F)C(F)(F)F`, the Potency entry in experiment [1] and in experiment [2] was “inactive” throughout.
`CC(C)C(=O)Cl`: the Potency result in experiment [1] and in experiment [2] was “inactive” throughout.
On to `C=CCSSCC=C`, for which the Potency result in experiment [1] and in experiment [2] was “inactive” in each case.
With `ClCCCCBr`, the Potency entry in experiment [1] and in experiment [2] was “inactive” each time.
Consider `Cc1cnc2c(C(=O)O)c(Cl)ccc2c1`, for which the Potency result in experiment [1] and in experiment [2] was “inactive” throughout.
On to `N[C@@H]1C[C@H]1c1ccccc1`, for which the Potency result in experiment [1] and in experiment [2] was “inactive” each time.
`CCOP(=S)(OCC)SCn1c(=O)oc2cc(Cl)ccc21`: the Potency result in experiment [1] and in experiment [2] was “inactive” throughout.
Regarding `CCC[CH2][Sn]([CH2]CCC)([O]C(C)=O)[O]C(C)=O`, the Potency result in experiment [1] and in experiment [2] was “inactive” each time.
Regarding `C=CCc1ccc2c(c1)OCO2`, the Potency result in experiment [1] and in experiment [2] was “inactive” throughout.
In the case of `CCCCCCC[CH2][Sn]([Cl])([Cl])[CH2]CCCCCCC`, the Potency result in experiment [1] and in experiment [2] was “inactive” throughout.
In the case of `ClC(Cl)C(Cl)(Cl)Cl`, the Potency entry in experiment [1] and in experiment [2] was “inactive” each time.
Consider `C[C@H]1CC[C@@H]2[C@@H](C)[C@H]3[C@H](C[C@H]4[C@@H]5CC=C6CC(O[C@@H]7O[C@H](CO)[C@H](O)[C@H](O[C@@H]8O[C@H](CO)[C@@H](O)[C@H](O)[C@H]8O)[C@H]7O[C@H]7O[C@@H](C)[C@H](O)[C@@H](O)[C@H]7O)CC[C@]6(C)[C@H]5CC[C@]34C)N2C1` (stereo not given in full), for which the Potency entry in experiment [1] and in experiment [2] was “inactive” each time.
On to `CCOP(=S)(OCC)Oc1nc(Cl)n(C(C)C)n1`, for which the Potency result in experiment [1] and in experiment [2] was “inactive” throughout.
Take `CC(O)CN(CC(C)O)CC(C)O` (stereo not given): the Potency entry in experiment [1] and in experiment [2] was “inactive” throughout.
In the case of `Clc1cc(Cl)c(-c2cc(Cl)c(Cl)cc2Cl)cc1Cl`, the Potency entry in experiment [1] and in experiment [2] was “inactive” throughout.
As for `Oc1ccccc1Cl`, the Potency entry in experiment [1] and in experiment [2] was “inactive” throughout.
Take `Nc1c(Br)cc(Br)c2c1C(=O)c1ccccc1C2=O`: in experiment [1], the viability change, negative = cytotoxic was 10% [at 18.9 µM]. In addition, the activity change, negative = cytotoxicity in experiment [2] was -19.1% [at 18.9 µM].
For the compound `O=P(OCCCl)(OCCCl)OCCCl`, the Potency result in experiment [1] and in experiment [2] was “inactive” in each case.
Take `C[C@]12CC[C@H]3[C@@H](CC[C@@]45O[C@@H]4C(O)=C(C#N)C[C@]35C)[C@@H]1CC[C@@H]2O`: the Potency result in experiment [1] and in experiment [2] was “inactive” throughout.
For `CCCCCON=O`, the Potency result in experiment [1] and in experiment [2] was “inactive” in each case.
For the compound `CC(C)(c1ccccc1)c1cc(-n2nc3ccccc3n2)c(O)c(C(C)(C)c2ccccc2)c1`, the Potency entry in experiment [1] and in experiment [2] was “inactive” in each case.
In the case of `O=[N+]([O-])c1c(Cl)c(Cl)c(Cl)c(Cl)c1Cl`, the Potency result in experiment [1] and in experiment [2] was “inactive” each time.
In the case of `CCCCCOC(=O)c1ccccc1C(=O)OCCCCC`, the Potency entry in experiment [1] and in experiment [2] was “inactive” in each case.
As for `CC(C)CCCCCOC(=O)c1ccccc1C(=O)OCCCCCC(C)C`, the Potency entry in experiment [1] and in experiment [2] was “inactive” each time.
With `Nc1ccc(Cl)cc1N`, the Potency result in experiment [1] and in experiment [2] was “inactive” in each case.
As to `O=C(CCl)Nc1ccccc1`, the Potency result in experiment [1] and in experiment [2] was “inactive” in each case.
For the compound `S=C=NCCc1ccccc1`, the Potency result in experiment [1] and in experiment [2] was “inactive” in each case.
As to `O=[N+]([O-])O`, the Potency entry in experiment [1] and in experiment [2] was “inactive” in each case.
`OCCSCSCCO`: the Potency result in experiment [1] and in experiment [2] was “inactive” each time.
On to `CNC(=O)O/N=C/C(C)(C)SC`, for which the Potency result in experiment [1] and in experiment [2] was “inactive” each time.
